Source: PubChem
BAZ2B inh = inhibitors of human BAZ2B bromodomain; Q9UIF8; AlphaScreen BAZ2B-H3K14Ac peptide displacement; Potency, µM (doses to about 114 µM), without a hit: at the highest dose activity change, negative = inhibition, most hits filed as inhibitors; hit rate 4.4% among 360,000; AID 504333; note: potency is the fitted concentration of half-maximal effect; % is set by controls: 0 for no effect and ±100 for the full control effect; nearly all actives have a fitted effect of over 60% in size
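BAZ2B 50 nM plus b-H3(5-23)K14Ac 50 nM, PBS pH 7.4/0.01% Tween-20, 30 min RT; compound added (max 110 uM), 30 min RT; streptavidin donor/Ni-chelate acceptor beads 10 ug/mL final, 20 min dark; AlphaScreen read.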
CtBP-E1A inh = inhibitors of CtBP/E1A interaction; AlphaScreen GST-E1A/His-CtBP binding, 1536-well; active compounds read low; activity change, % (test concentration not listed); hit rate 0.49% among 340,000; in the data active = activity change below about -65%; inconclusive = mostly about -30% to -63%; note: % is set by controls: 0 for no effect and ±100 for the full control effect
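Homogeneous bead-based format: GST-tagged E1A captured on glutathione donor beads, His-tagged CtBP on nickel acceptor beads; compounds precede bead addition by 2 h at 37 °C.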
HP1b chromo inh = inhibitors of HP1-beta chromodomain binding to methylated histone tails; AlphaScreen HP1-beta / biotin-H3K9me3 peptide binding; P83916; hit rate 0.56% among 390,000; Potency, µM (highest dose often 114 µM), for the others: at the highest dose activity change, negative = inhibition, hits mostly inhibitors; note: potency is the fitted concentration of half-maximal effect; nearly all actives have a fitted effect of over 70% in size
Target sequence (P83916 whole entry, looked up): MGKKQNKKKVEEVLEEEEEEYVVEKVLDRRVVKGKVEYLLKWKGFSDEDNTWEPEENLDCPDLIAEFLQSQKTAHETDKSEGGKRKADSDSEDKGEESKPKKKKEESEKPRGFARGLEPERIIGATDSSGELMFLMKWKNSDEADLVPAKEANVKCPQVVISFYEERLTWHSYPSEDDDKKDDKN
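Compound inhibition of the preformed complex between 50 nM HP1-beta and 50 nM biotinylated H3K9me3 peptide was read by AlphaScreen. Buffer was PBS pH 7.4 with 0.01% Tween-20. Incubations ran 30 min at room temperature, with 10 ug/mL donor/acceptor beads.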
Six1-Eya2 blk = Six1/Eya2 interaction inhibition; AlphaScreen GST-Six1/His-Eya2 binding, biochemical; active compounds read low; activity change, % (test concentration not listed); Q15475+O00167; hit rate 0.56% among 360,000; AID 651725; in the data active = activity change below about -65%; inconclusive = mostly about -30% to -63%; note: % is set by controls: 0 for no effect and ±100 for the full control effect
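Compounds are tested against tagged Six1 and Eya2 proteins bridged by glutathione donor and nickel acceptor beads; after a one-hour incubation at 37 °C without light, AlphaScreen emission is recorded.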
G9a inh = G9a (human) methyltransferase inhibition | Q96KQ7 | G9a H3K9 monomethylation, AlphaScreen, 2 h | Potency, µM (doses to about 102 µM), for the others: at the top dose activity, negative = inhibition, usual class: inhibitors | hit rate 8.8% among 350,000 | AID 504332; note: potency is the fitted concentration of half-maximal effect; % is set by controls: 0 for no effect and ±100 for the full control effect; nearly all actives have a fitted effect of over 75% in size
Target sequence (Q96KQ7 913-1193 limits assumed): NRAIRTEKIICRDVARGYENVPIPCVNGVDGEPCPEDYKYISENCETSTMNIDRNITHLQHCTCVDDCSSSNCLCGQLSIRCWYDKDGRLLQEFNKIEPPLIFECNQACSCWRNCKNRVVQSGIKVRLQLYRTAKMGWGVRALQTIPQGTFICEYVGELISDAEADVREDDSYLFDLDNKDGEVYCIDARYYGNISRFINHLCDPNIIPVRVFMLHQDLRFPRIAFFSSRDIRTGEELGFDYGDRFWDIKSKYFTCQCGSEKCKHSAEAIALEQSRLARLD
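Signal arises when biotinylated H3K9 peptide, once monomethylated, bridges streptavidin donor and antibody-captured acceptor beads. Enzyme at 20 nM was preincubated 15 min with test compounds; peptide 500 nM and SAM 20 uM then reacted for 2 h.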
JMJD2A Tudor = inhibitors of human JMJD2A Tudor domain. O75164. AlphaScreen JMJD2A-Tudor / H3K4me3 peptide binding. Potency, µM (series often up to 114 µM), for inactives: top-dose activity change, negative = inhibition, usual class: inhibitors. hit rate 4.4% among 390,000; note: potency is the fitted concentration of half-maximal effect; % is set by controls: 0 for no effect and ±100 for the full control effect; nearly all actives have a fitted effect of over 50% in size
* = called active by the depositor; u = inconclusive; x = not tested or not shown; [ ] = another dose, or the depositor's remark. Only some compounds are listed: those with a hit (about 10% of all), similar ones and a draw of the others. Unless noted, calls come from the whole dose curve; as a rule, active = well fitted inhibition curve with a large enough effect; inconclusive = small, poorly fitted or top-dose-only effect; inactive = no such curve, though single readings can be large or run the other way.

SMILES	BAZ2B inh	CtBP-E1A inh	HP1b chromo inh	Six1-Eya2 blk	G9a inh	JMJD2A Tudor
O=C(/C=C/c1ccccc1[N+](=O)[O-])c1ccccc1Br	32µM*	-9	u	4	40µM*	56µM*
COC(=O)c1ccccc1NC(=O)c1c(NC(=O)c2ccco2)sc2c1CCC(C(C)(C)C)C2 (stereo not drawn)	3%	x	33%	x	-30%[59 µM]	-9%
CCOC(=O)c1c(C)c[nH]c1C	-17%	-4	-9%	9	9%	-26%
CCn1c(O)c(N=NC(=O)CNc2cccc(C)c2)c2ccccc21	u	-16	-7%	-16	-7%[59 µM]	u
COc1ccc(CC(=O)NCc2n[nH]c(=S)n2-c2ccccc2)cc1	-2%	x	45%	2	14µM*	u
Nc1sc2c(c1C(=O)NC1CCS(=O)(=O)C1)CCCC2 (stereo not drawn)	-7%	1	-6%	-1	7.9µM*	-34%
Cc1ccccc1CN1CCN(CC2CC3C=CC2C3)CC1 (stereo not drawn)	22µM*	0	u	-2	3.2µM*	5.6µM*
O=C(CCCOc1ccccc1)Nc1ccccc1C(F)(F)F	12%	3	66%	2	16%[59 µM]	7%[57.1 µM]
COc1ccc(N/C=C/c2nc(SC)nnc2C)cc1	-36%	-85*	21%	-72*	u	-31%
Cc1c(C=O)c(Cl)n(C)c(=O)c1C#N	56µM*	1	12%	-3	40µM*	79µM*
CCN(CC)Cc1c(C(=O)N/N=C/c2ccccn2)nnn1-c1nonc1N	11µM*	u	41%	u	u	u
CCOC(=O)c1c(S(=O)(=O)N2CCCC(C(=O)Nc3cccc(CC)c3)C2)c(C)n(CC)c1C (stereo not drawn)	-26%	x	37%	x	15%[59 µM]	-16%
Cc1ccc2c(c1)NC(=O)C(CC(=O)NCCCN1CCCC1)O2 (stereo not drawn)	-6%	1	39%	-1	-6%	-25%
O=S(=O)(N/N=C/c1cccnc1)c1ccc(Cl)c(Cl)c1	-5%	-9	13%	0	18µM*	-16%
CC(=O)c1ccc(NCC(=O)N2CCN(S(=O)(=O)c3ccccc3)CC2)cc1	1%	x	34%	-12	22%[12.7 µM]	1%
O=[N+]([O-])c1ccc(O)c(C2=NNC(c3ccccc3F)C2)c1 (stereo not drawn)	-31%	-8	0%[57 µM]	19	40µM*	u
CC1CCc2c(sc(NC(=S)NC(=O)c3ccccc3)c2C#N)C1 (stereo not drawn)	-44%	6	10%	6	u	-2%
CCOc1ccc2noc3c2c1C(=O)c1ccccc1-3	-11%	3	67%	0	u	3%
O=C(COc1ccccc1/C=C\c1nc(O)c([N+](=O)[O-])c(=O)[nH]1)Nc1ccccc1	u	0	-10%	-3	50µM*	-22%
O=C(COc1cc(F)ccc1[N+](=O)[O-])Nc1cccc(S(=O)(=O)NC2=NCCC2)c1	6%	4	21%	-2	3.2µM*	-3%
NC(=S)NN=C1c2ccccc2-c2ccccc21	u	x	u	u	-25%	50µM*
O=C(Nc1ccncc1)c1cccc(S(=O)(=O)N2CCN(c3ccc(F)cc3)CC2)c1	u	-20	-23%	-27	u	u
CC1CCCCC1NC(=O)CNC(=O)c1cccs1 (stereo not drawn)	-1%	2	20%	3	14µM*	12%
Cc1ccc(C(=O)/C=C/c2cc(Br)cc(Br)c2O)o1	u	x	-19%	-17	35µM*	u
COC(=O)C1=CN(c2ccc(N3CCOCC3)cc2)C(N)=C(C#N)C1c1cccc(F)c1 (stereo not drawn)	x	6	x	-9	x	x
SMILES	BAZ2B inh	CtBP-E1A inh	HP1b chromo inh	Six1-Eya2 blk	G9a inh	JMJD2A Tudor
CN(C)CCCO[C@H]1[C@@H]2OC(C)(C)O[C@@H]2O[C@@H]1[C@H](O)CO	x	x	x	x	20%[21.5 µM]	x
Nc1cc(=O)[nH]c(SCC(=O)Nc2ccc(Oc3ccccc3)cc2)n1	-33%	-3	12%	-6	-1%	-7%
Cc1ccc(NC(=O)CSCC#N)cc1	4%	1	23%	2	50µM*	5%
C/C(N)=C(/C#N)C(=O)CSc1nc2ccccc2[nH]1	u	-4	u	-3	u	79µM*
CCN(CC(=O)Nc1ccc(S(=O)(=O)N2CCCCC2)cc1)Cc1ccccc1	7%	0	21%	1	5%[0.501 µM]	-12%
COc1cc2c(cc1OC)-c1c(OC)c(OC)cc3ccnc(c13)C2=O	14µM*	-71*	42%	u	-15%	-25%
Cc1ccccc1CNC(=O)C(=O)NCC(c1ccco1)S(=O)(=O)c1cccs1 (stereo not drawn)	-6%	x	-9%	x	-1%[59 µM]	-24%
NC(=O)CC[C@@H]1NC(=O)[C@H](CO)NC(=O)c2cc([N+](=O)[O-])cc(I)c2NCC[C@@H](C(N)=O)NC(=O)[C@H](Cc2ccc(O)cc2)NC1=O	56µM*	x	x	x	7.9µM*	x
CCOC(=O)c1sc(NC(=O)c2cc(-c3ccc(F)cc3)on2)c(C(=O)OCC)c1C	4%	x	56%	x	4%[59 µM]	-2%
CC1(C)CC(NNCCC#N)=CC(=[N+]2CCCC2)C1	-27%	x	-5%	6	40µM*	-14%[11.4 µM]
Cc1cc(C)c(NC(=O)c2cc(CN3CCOCC3)on2)c(C)c1	-5%	x	9%	x	14%[59 µM]	-9%
CCc1c(O)nc(SCC(=O)N2CCc3cc(OC)c(OC)cc3[C@@H]2C)[nH]c1=O	-4%	0	53%	-4	x	-14%
COc1ccccc1C(c1nnnn1C(C)(C)C)N1CCCCCC1 (stereo not drawn)	-31%	-4	42%	-1	25µM*	-13%
O=C(NCCCN1CCc2ccccc2C1)C1CCN(S(=O)(=O)N2CCCC2)CC1	50µM*	2	16%	1	27%[0.501 µM]	-25%
CCNC(=O)N(C)C[C@H]1N[C@@](C)(C(=O)OC)[C@H]2C(=O)N(C)C(=O)[C@@H]12	x	9	27%	4	x	89µM*
O=c1[nH]c(=S)[nH]c2c1C(c1cccc(C(F)(F)F)c1)OC(CCc1ccccc1)C2 (stereo not drawn)	x	0	x	5	x	x
COc1cccc(C(C)(O)c2nc(-c3cccc(C#N)c3)cs2)c1 (stereo not drawn)	x	1	x	0	x	x
COc1ccccc1/C=C1/SC(=S)N(C(C)C(=O)NC2C=CS(=O)(=O)C2)C1=O (stereo not drawn)	-28%	x	37%	-13	45µM*	6%
O=C(Nc1cccc(S(=O)(=O)N2CCCCC2)c1)c1ccc(OCC2CCCO2)cc1 (stereo not drawn)	x	4	23%	-5	56µM*	-13%
CC(C)(C)CNc1nc(C#N)nc(Nc2ccccc2)n1	x	x	x	x	x	-14%
Cc1ccc(NNC(=O)c2ccno2)c(C)c1	-1%	9	49%	2	0.79µM*	-17%
O=C1C=CC(=O)C(C2=C3C(=O)N(CCc4ccccc4)CC(=O)N3CCC2)=C1	50µM*	-1	6.3µM*	u	1.3µM*	3.2µM*
